{"source": "PubChem BioAssay (NCATS)", "note": "Inconclusive results are not listed. Where a call stands in place of a potency, no number is given. Activity calls are given as the source filed them. Calls come from the whole dose curve; as a rule, active = well fitted activation curve with a large enough effect; inconclusive = small, poorly fitted or top-dose-only effect, or effect the other way; inactive = flat fitted curve, though single readings scatter. Potency is the fitted concentration of half-maximal effect.", "data": [{"experiment": "qHTS Assay for Identification of Small Molecule Agonists for Thrombopoietin (TPO) Signaling Pathway (AID 917)", "conditions": "TPO signaling pathway reporter cells, agonist qHTS, stimulated with TPO at its EC50; series mostly up to 38.5 µM", "summary_of_the_method": "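Luciferase reporter (Glycoprotein IIb promoter) in IL-3-deprived Ba/F3 cells carrying human TPO receptor; compounds co-added with 26 pM TPO, incubated 24 h, 37 C. Steadylite luminescence measured after 10 min.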", "values": [{"smiles": "NC(N)=NC(N)=Nc1ccccc1", "Potency": "inactive"}, {"smiles": "CC(C)NC[C@H](O)COc1ccc(CC(N)=O)cc1", "Potency": "inactive"}, {"smiles": "O=c1cc(-c2ccccc2)[nH]c2nc(Cl)ccc12", "Potency": "inactive"}, {"smiles": "O=[N+]([O-])c1cccc2c(Br)[nH]nc12", "Potency": "inactive"}, {"smiles": "O=C(O)c1ccccc1Nc1ccccc1", "Potency": "inactive"}, {"smiles": "Cn1c(=O)c2[nH]c(C3CCCC3)nc2n(C)c1=O", "Potency": "inactive"}, {"smiles": "Cn1c(=O)c2[nH]c(-c3ccc(S(=O)(=O)O)cc3)nc2n(C)c1=O", "Potency": "inactive"}, {"smiles": "O=C(O)/C=C/c1ccc(O)c(O)c1", "Potency": "inactive"}, {"smiles": "COCc1nc2c([nH]1)c(=O)n(C)c(=O)n2CC(C)C", "Potency": "inactive"}, {"smiles": "O=c1[nH]c(=O)c2nc3ccccc3nc2[nH]1", "Potency": "inactive"}, {"smiles": "O=C(O)c1cc2cc(F)ccc2[nH]1", "Potency": "inactive"}, {"smiles": "CC(C)Cn1c(=O)n(C)c(=O)c2[nH]cnc21", "Potency": "inactive"}, {"smiles": "Cn1cc(C(=O)OCC2CCN(CCNS(C)(=O)=O)CC2)c2ccccc21", "Potency": "inactive"}, {"smiles": "O=C1Cc2c([nH]c3ccc(Br)cc23)-c2ccccc2N1", "Potency": "158 nM (active)"}, {"smiles": "NCCCCN", "Potency": "inactive"}, {"smiles": "CCn1c(=O)[nH]c2cc(Cl)c(Cl)cc21", "Potency": "inactive"}, {"smiles": "N=C(N)SCCN", "Potency": "inactive"}, {"smiles": "Cn1ccnc1", "Potency": "inactive"}, {"smiles": "NCCCCN=C(N)N", "Potency": "inactive"}]}]}
